Two molecules from the supplement of paper PMC8728848 can be followed below.

Common to all, as to experiment: glycan array binding signal (z-score within array); higher = stronger binding
Common to all, as to conditions: glycan notation: IUPAC condensed, linker removed

The target of experiment [1] is Fuc(a1-2)Gal(b1-3)GalNAc(b1-3)Gal(a1-4)Gal(b1-4)Glc. In outline: (§1)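 Negative Z-scores can be read as non-binding. The Z-score is calculated within each array and then averaged across arrays of one protein sequence at different concentrations or buffers and across linkers. Arrays, 3228 in all, were curated from the Consortium for Functional Glycomics database and kept only where the protein sequence was available.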

For experiment [2], the target named is Fuc(a1-2)Gal(b1-3)GlcNAc(b1-3)Gal(b1-4)Glc. Summed up:
as §1

For experiment [3], the target named is Fuc(a1-2)[GalNAc(a1-3)]Gal(b1-4)Glc. Summed up:
as §1

The next experiment has as its target Fuc(a1-3)GlcNAc. Summed up:
as §1

Experiment [4] addresses Fuc(a1-3)[Gal(b1-4)]Glc6S. Summed up: as §1
Another experiment addresses Gal(b1-3)GalNAc. Summed up: as §1
Experiment [5] deals with Gal(b1-3)GalNAc(b1-4)[Neu5Ac(a2-3)]Gal(b1-4)Glc. In outline:
as §1

Experiment [6] deals with Gal(b1-3)GlcNAc(b1-3)Gal(b1-4)Glc. Summed up:
as §1

In experiment [7] the target is Gal(b1-3)[Neu5Ac(a2-6)]GlcNAc(b1-6)Gal(b1-4)Glc. Summed up:
as §1

The target of experiment [8] is Gal(b1-4)GlcNAc(b1-3)Gal(b1-4)Glc. Summed up: as §1
The next experiment has as its target Gal4S(b1-4)GlcNAc. In outline:
as §1

A further experiment deals with Gal4S6S(b1-4)GlcNAc. Summed up:
as §1

The target in a further experiment is Glc(b1-4)Glc. Summed up:
as §1

The target in experiment [9] is GlcNAc(b1-3)Gal(b1-4)GlcNAc(b1-3)Gal(b1-4)GlcNAc. In outline:
as §1

Experiment [10] deals with Man(a1-2)Man(a1-2)Man(a1-3)Man. In outline: as §1
Experiment [11] concerns the target Man(a1-2)Man(a1-6)[Man(a1-3)]Man(a1-6)[Man(a1-2)Man(a1-2)Man(a1-3)]Man. In outline: as §1
The target of experiment [12] is Neu5Ac(a2-3)Gal(b1-4)GlcNAc(b1-3)Gal(b1-4)GlcNAc(b1-3)Gal(b1-4)GlcNAc. Summed up:
as §1

Experiment [13] concerns the target Neu5Ac(a2-6)Gal(b1-4)GlcNAc(b1-2)Man(a1-3)[GlcNAc(b1-2)Man(b1-4)GlcNAc(b1-2)Man(a1-6)]Man(b1-4)GlcNAc(b1-4)GlcNAc. Summed up: as §1
Experiment [14] deals with Neu5Ac(a2-6)Gal(b1-4)GlcNAc6S. In outline:
as §1

In another experiment the target is Neu5Ac(a2-6)GalNAc. Summed up: as §1
For experiment [15], the target named is Neu5Ac(a2-8)Neu5Ac(a2-8)Neu5Ac(a2-3)Gal(b1-4)Glc. Summed up:
as §1

Experiment [16] deals with Fuc(a1-2)Gal(b1-4)[Fuc(a1-3)]GalNAc(b1-3)Gal(b1-4)[Fuc(a1-3)]GlcNAc. Summed up:
as §1

Experiment [17] deals with Fuc(a1-2)Gal(b1-4)[Fuc(a1-3)]GalNAc(b1-3)Gal(b1-4)[Fuc(a1-3)]GlcNAc(b1-3)Gal(b1-4)[Fuc(a1-3)]GalNAc. In outline: as §1
Experiment [18] deals with Fuc(a1-2)[GalNAc(a1-3)]Gal(b1-4)[Fuc(a1-3)]GlcNAc. In outline: as §1
In the next experiment the target is Fuc(b1-3)GlcNAc. In outline:
as §1

The target in the next experiment is Gal(a1-4)Gal(b1-4)Gal. Summed up: as §1
The target in another experiment is Gal(b1-2)Gal. In outline:
as §1

The next experiment has as its target Gal(b1-3)Gal. In outline: as §1
The target in experiment [19] is Gal(b1-4)GalNAc(b1-3)[Fuc(a1-2)]Gal(b1-4)GlcNAc. Summed up: as §1
The target of the next experiment is GlcA(b1-3)Gal. In outline: as §1
For a further experiment, the target named is GlcA(b1-6)Gal. Summed up: as §1
Experiment [20] addresses GlcNAc(b1-3)[GlcNAc(b1-4)][GlcNAc(b1-6)]GlcNAc. Summed up:
as §1

The target in experiment [21] is Man(a1-2)Man(a1-2)Man(a1-6)[Man(a1-3)]Man. Summed up:
as §1

For experiment [22], the target named is Man(a1-2)Man(a1-3)[Man(a1-6)]Man(a1-6)[Man(a1-2)Man(a1-3)]Man(b1-4)GlcNAc(b1-4)GlcNAc. Summed up:
as §1

For the next experiment, the target named is Man(b1-4)GlcNAc. In outline: as §1
Experiment [23] has as its target Neu5Ac(a2-3)Gal(b1-3)GlcNAc. In outline: as §1
The target in experiment [24] is Neu5Ac(a2-3)Gal(b1-3)GlcNAc6S. In outline:
as §1

Experiment [25] concerns the target Neu5Ac(a2-3)Gal(b1-4)GlcNAc(b1-3)Gal(b1-3)GlcNAc. Summed up:
as §1

Experiment [26] deals with Neu5Ac(a2-8)Neu5Ac(a2-3)[GalNAc(b1-4)]Gal(b1-4)Glc. In outline: as §1
Experiment [27] addresses Neu5Ac(a2-8)Neu5Ac(a2-8)Neu5Ac(a2-3)[GalNAc(b1-4)]Gal(b1-4)Glc. In outline: as §1
In experiment [28] the target is Neu5Gc(a2-3)Gal(b1-3)GlcNAc. In outline: as §1

This is one part of a sample in which the strongest signals are shown more often than they occur.

B1: TbCVNHOb (Tuber borchii) (protein)
chain: MSFYASSEDVRTIEEGGRTWLVGRARRADGSWQDIKLDLDNIIGNRDGHLTWGEQNFTQSASDIRFNFEGGSNVPVLRAKLRNAAGGEQESDLNLGERLTNNNGDLVFN
B1: the “glycan array binding signal (z-score)” value was 0.303 in [1]; 1.56 in [2]; -0.147 in [3]; 0.012 with Fuc(a1-3)GlcNAc; 0.185 in experiment [4]; -0.117 with Gal(b1-3)GalNAc. The “glycan array binding signal (z-score)” value in [5] was -0.245; in [6] it was 5.86; in [7], 1.4; in experiment [8] it was 2.32; in the experiment with Gal4S(b1-4)GlcNAc it was 0.051; with Gal4S6S(b1-4)GlcNAc, -0.061. Further, the “glycan array binding signal (z-score)” value was -0.189 in the experiment with Glc(b1-4)Glc; -0.144 in experiment [9]; 1.35 in experiment [10]; -0.185 in [11]; -0.237 in experiment [12]; -0.008 in [13]. The “glycan array binding signal (z-score)” value in experiment [14] is -0.275; in the experiment with Neu5Ac(a2-6)GalNAc, -0.28; in experiment [15], -0.118.

B2: MLTim-4 (Mus musculus), Q6U7R4 (protein)
chain: MSKGLLLLWLVTELWWLYLTPAASEDTIIGFLGQPVTLPCHYLSWSQSRNSMCWGKGSCPNSKCNAELLRTDGTRIISRKSTKYTLLGKVQFGEVSLTISNTNRGDSGVYCCRIEVPGWFNDVKKNVRLELRRAT
B2: the “glycan array binding signal (z-score)” value in [1] was -0.142; in experiment [16], -0.799; in experiment [17], 0.195; in experiment [18], 0.41; in experiment [4] it was 2.31; in the experiment with Fuc(b1-3)GlcNAc, -0.108. In addition, the “glycan array binding signal (z-score)” value with Gal(a1-4)Gal(b1-4)Gal is 0.491; in the experiment with Gal(b1-2)Gal, 1.47; with Gal(b1-3)Gal, 0.543; in experiment [19], -0.991; in the experiment with GlcA(b1-3)Gal it was 6.6; in the experiment with GlcA(b1-6)Gal, 2.97. The “glycan array binding signal (z-score)” value in [20] is -0.523; in experiment [21], 0.353; in experiment [22], -0.137; with Man(b1-4)GlcNAc, 1.06; in experiment [23], -0.547; in experiment [24], 2.45. Moreover, the “glycan array binding signal (z-score)” value in experiment [25] is -0.655; in experiment [26] it was -0.484; in experiment [27], -0.741; in [28], -0.343.
